Inconclusive results are not listed. Calls of active or inactive are those of the source. The calls were made as follows, unless noted: active = hit-call score of the fitted dose curve at least 0.9, where 1 is the maximum; inactive = score below 0.9.
Tests used:
[1] = biological target: Myc proto-oncogene protein (Homo sapiens) (UniProt P01106); experiment: ATG_Myc_CIS: Attagene CIS-FACTORIAL HepG2 Assay for human Myelocytomatosis (Myc) Proto-Oncogene Transcription Factor (AID 2282990); conditions: HepG2, Attagene cis-reporter transcription factor activity; actives raise or lower the signal
Sequence of Myc proto-oncogene protein (Homo sapiens) (P01106 whole entry, looked up, the tested form may be a part): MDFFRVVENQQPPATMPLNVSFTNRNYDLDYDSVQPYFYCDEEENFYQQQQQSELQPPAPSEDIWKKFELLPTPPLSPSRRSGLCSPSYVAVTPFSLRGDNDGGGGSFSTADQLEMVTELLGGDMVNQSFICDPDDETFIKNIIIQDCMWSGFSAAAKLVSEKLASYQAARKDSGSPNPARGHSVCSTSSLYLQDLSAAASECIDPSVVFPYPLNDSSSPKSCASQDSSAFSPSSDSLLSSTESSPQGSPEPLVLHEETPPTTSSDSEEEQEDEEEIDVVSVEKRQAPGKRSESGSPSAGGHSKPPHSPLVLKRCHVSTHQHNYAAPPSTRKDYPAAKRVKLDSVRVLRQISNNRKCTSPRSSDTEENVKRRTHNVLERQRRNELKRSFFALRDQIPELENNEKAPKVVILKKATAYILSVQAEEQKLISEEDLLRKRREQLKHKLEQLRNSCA
Outline: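 Read-out: fluorescent reporter mRNA fragments resolved by capillary electrophoresis after RT-PCR. Human HepG2 liver cells carried transfected cis-element reporter units and were dosed for 24 h. Gain or loss of signal fitted relative to DMSO baseline.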

[2] = ATG_NF_kB_CIS: Attagene CIS-FACTORIAL HepG2 Assay for human Nuclear Factor Kappa B (NF-kB) (AID 2282991); conditions: HepG2 Attagene cis-factorial NF-kB reporter mRNA; actives raise or lower the signal
Outline: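 DMSO served as negative control and baseline for bidirectional curve fitting. Transiently transfected HepG2 cells were dosed for 24 h, then reporter transcripts were measured by RT-PCR with capillary electrophoresis detection.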

[3] = ATG_NRF2_ARE_CIS: Attagene CIS-FACTORIAL HepG2 Assay for human Nuclear Factor Erythroid 2 Related Factor 2 (NFR2) response to Antioxidant Response Elements (ARE) (AID 2282992); conditions: HepG2 Attagene ARE/NRF2 reporter, transcription factor activity; actives raise or lower the signal;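 as to AC50: reporter mRNA level measured by RT-PCR and capillary electrophoresis fluorescence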
Outline: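 Endogenous transcription factor activity in human liver HepG2 cells is tracked via a cis-element-driven reporter within a multiplexed set. mRNA induction is read by RT-PCR and capillary electrophoresis after 24 h, with DMSO as baseline.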

[4] = ATG_Oct_MLP_CIS: Attagene CIS-FACTORIAL HepG2 Assay for human Octamer-Binding Transcription Factor (Oct) (AID 2282993); conditions: HepG2 Attagene cis-factorial Oct reporter, mRNA; actives raise or lower the signal
Outline: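 Read-out: reporter mRNA via RT-PCR plus capillary electrophoresis of 6-FAM-labelled fragments. Transiently transfected HepG2, 24 h exposure, endogenous TF activity on cis elements. Gain or loss of signal fitted relative to DMSO.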

[5] = biological target: Cellular tumor antigen p53 (Homo sapiens) (UniProt P04637); experiment: ATG_p53_CIS: Attagene CIS-FACTORIAL HepG2 Assay for human p53 Transcription Factor (AID 2282994); conditions: HepG2 p53 cis-element reporter, Attagene mRNA; actives raise or lower the signal
Sequence of Cellular tumor antigen p53 (Homo sapiens) (P04637 whole entry, looked up, the tested form may be a part): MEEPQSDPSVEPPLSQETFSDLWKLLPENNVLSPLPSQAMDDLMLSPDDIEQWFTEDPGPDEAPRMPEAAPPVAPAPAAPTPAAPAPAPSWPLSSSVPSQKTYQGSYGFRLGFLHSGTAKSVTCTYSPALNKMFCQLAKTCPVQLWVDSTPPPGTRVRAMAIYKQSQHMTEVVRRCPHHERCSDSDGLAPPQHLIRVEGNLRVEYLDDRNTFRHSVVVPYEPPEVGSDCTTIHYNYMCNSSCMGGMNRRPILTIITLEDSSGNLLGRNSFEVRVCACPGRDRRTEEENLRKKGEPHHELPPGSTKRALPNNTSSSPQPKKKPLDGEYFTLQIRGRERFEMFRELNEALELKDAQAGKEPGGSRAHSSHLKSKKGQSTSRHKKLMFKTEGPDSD
Outline: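 Steps: transfect HepG2 with multiplexed cis reporter constructs; dose chemicals 24 h; extract RNA, reverse-transcribe, PCR-amplify reporter sequences; FAM-label, HpaI-digest, resolve fragments by CE. Activity fitted both directions relative to DMSO.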

[6] = biological target: human Peroxisome Proliferator-activated Receptor delta (PPARd), PPARD (gene 5467) (UniProt Q03181); experiment: ATG_PPARd_TRANS: Attagene TRANS-FACTORIAL HepG2 Assay for human Peroxisome Proliferator-activated Receptor delta (PPARd) (AID 2283002; active = hit-call score of the fitted dose curve at least 0.9, where 1 is the maximum)
Sequence of human Peroxisome Proliferator-activated Receptor delta (PPARd), PPARD (gene 5467) (Q03181 whole entry, looked up, the tested form may be a part): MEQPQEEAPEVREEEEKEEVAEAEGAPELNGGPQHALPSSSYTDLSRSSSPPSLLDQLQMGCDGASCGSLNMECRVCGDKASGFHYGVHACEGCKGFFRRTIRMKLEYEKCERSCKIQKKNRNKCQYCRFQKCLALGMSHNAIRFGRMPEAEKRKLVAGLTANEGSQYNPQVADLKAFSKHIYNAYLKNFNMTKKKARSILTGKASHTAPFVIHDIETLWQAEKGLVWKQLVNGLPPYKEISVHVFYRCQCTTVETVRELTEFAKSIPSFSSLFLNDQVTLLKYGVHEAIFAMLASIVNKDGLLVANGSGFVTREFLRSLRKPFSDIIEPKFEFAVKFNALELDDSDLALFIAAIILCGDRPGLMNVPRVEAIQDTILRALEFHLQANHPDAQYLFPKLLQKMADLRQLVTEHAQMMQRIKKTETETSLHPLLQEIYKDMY
Outline: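 Read-out: reporter mRNA induction, quantified by fluorescent RT-PCR products resolved by capillary electrophoresis. Human HepG2 liver cells carried transiently transfected Gal4-UAS reporter constructs with chimeric NR-Gal4 fusions. Cells were dosed for 24 h; DMSO served as baseline.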

[7] = biological target: Peroxisome proliferator-activated receptor gamma (Homo sapiens) (UniProt P37231); experiment: ATG_PPARg_TRANS: Attagene TRANS-FACTORIAL HepG2 Assay for human Peroxisome Proliferator-activated Receptor-gamma (PPARg) (AID 2283007; active = hit-call score of the fitted dose curve at least 0.9, where 1 is the maximum)
Sequence of Peroxisome proliferator-activated receptor gamma (Homo sapiens) (P37231 whole entry, looked up, the tested form may be a part): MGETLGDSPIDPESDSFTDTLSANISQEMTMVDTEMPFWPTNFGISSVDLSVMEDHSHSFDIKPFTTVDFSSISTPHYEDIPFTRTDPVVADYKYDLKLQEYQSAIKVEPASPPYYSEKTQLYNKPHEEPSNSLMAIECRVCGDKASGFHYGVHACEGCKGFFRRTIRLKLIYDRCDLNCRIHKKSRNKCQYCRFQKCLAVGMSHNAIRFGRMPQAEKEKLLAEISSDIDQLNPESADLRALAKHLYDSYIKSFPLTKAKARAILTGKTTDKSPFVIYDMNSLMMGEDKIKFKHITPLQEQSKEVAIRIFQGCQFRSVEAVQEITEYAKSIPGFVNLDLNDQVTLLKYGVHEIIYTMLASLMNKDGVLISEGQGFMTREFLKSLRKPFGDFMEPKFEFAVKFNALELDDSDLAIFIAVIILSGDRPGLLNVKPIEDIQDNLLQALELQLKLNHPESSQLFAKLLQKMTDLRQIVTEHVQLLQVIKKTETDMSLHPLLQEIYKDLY
Outline: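 Chimeric NR-Gal4 transactivation is measured in transiently transfected HepG2 cells by reporter mRNA induction at 24 h. Detection uses RT-PCR with fluorescent labelling and capillary electrophoresis; DMSO defines baseline.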

[8] = biological target: Nuclear receptor subfamily 1 group I member 2 (Homo sapiens) (UniProt O75469); experiment: ATG_PXR_TRANS: Attagene TRANS-FACTORIAL HepG2 Assay for human Pregnane X Receptor (PXR) (AID 2283008; active = hit-call score of the fitted dose curve at least 0.9, where 1 is the maximum)
Sequence of Nuclear receptor subfamily 1 group I member 2 (Homo sapiens) (O75469 whole entry, looked up, the tested form may be a part): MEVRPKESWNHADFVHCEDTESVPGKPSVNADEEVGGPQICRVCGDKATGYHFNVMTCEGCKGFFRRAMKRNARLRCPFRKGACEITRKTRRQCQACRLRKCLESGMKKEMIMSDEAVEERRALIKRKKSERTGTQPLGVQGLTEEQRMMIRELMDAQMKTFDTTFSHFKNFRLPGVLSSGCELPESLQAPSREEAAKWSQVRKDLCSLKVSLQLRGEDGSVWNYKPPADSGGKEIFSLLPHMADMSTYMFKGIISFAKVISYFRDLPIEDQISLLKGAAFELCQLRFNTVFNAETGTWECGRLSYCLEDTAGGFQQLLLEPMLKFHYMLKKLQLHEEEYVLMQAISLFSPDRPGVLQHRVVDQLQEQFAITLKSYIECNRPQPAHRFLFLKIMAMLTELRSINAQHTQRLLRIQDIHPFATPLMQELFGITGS
Outline: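 HepG2 transfected (FuGene 6) with GAL4-UAS reporter units + PXR-Gal4 chimera; dosed 24 h. Total RNA → oligo(dT) RT → PCR → 6-FAM primer extension → HpaI cut → CE. Gain-of-signal vs DMSO.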

[9] = biological target: Retinoic acid receptor alpha (Homo sapiens) (UniProt P10276); experiment: ATG_RARa_TRANS: Attagene TRANS-FACTORIAL HepG2 Assay for human Retinoic Acid Receptor alpha (RARa) (AID 2283005; active = hit-call score of the fitted dose curve at least 0.9, where 1 is the maximum)
Sequence of Retinoic acid receptor alpha (Homo sapiens) (P10276 whole entry, looked up, the tested form may be a part): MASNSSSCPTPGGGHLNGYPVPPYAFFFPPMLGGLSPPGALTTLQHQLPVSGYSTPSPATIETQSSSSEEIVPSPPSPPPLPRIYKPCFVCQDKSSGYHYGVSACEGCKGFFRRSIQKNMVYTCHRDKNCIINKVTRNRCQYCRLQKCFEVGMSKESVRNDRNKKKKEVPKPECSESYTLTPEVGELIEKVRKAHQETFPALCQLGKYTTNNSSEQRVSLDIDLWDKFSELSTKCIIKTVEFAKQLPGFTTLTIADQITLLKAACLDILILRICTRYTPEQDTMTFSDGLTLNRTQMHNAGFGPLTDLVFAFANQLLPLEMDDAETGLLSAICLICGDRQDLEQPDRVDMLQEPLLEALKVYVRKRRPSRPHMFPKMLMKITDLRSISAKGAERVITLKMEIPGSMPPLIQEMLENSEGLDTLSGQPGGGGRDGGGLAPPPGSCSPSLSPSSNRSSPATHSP
Outline: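 HepG2 transiently transfected with multiplex GAL4-UAS reporter units including a human RARa–GAL4 chimera; 24 h compound exposure. Reporter mRNA quantified by RT-PCR, 6-FAM labeling and capillary electrophoresis; gain of signal versus DMSO.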

[10] = biological target: human Retinoic Acid Receptor gamma (RARg), RARG (gene 5916) (UniProt P13631); experiment: ATG_RARg_TRANS: Attagene TRANS-FACTORIAL HepG2 Assay for human Retinoic Acid Receptor gamma (RARg) (AID 2283009; active = hit-call score of the fitted dose curve at least 0.9, where 1 is the maximum)
Sequence of human Retinoic Acid Receptor gamma (RARg), RARG (gene 5916) (P13631 whole entry, looked up, the tested form may be a part): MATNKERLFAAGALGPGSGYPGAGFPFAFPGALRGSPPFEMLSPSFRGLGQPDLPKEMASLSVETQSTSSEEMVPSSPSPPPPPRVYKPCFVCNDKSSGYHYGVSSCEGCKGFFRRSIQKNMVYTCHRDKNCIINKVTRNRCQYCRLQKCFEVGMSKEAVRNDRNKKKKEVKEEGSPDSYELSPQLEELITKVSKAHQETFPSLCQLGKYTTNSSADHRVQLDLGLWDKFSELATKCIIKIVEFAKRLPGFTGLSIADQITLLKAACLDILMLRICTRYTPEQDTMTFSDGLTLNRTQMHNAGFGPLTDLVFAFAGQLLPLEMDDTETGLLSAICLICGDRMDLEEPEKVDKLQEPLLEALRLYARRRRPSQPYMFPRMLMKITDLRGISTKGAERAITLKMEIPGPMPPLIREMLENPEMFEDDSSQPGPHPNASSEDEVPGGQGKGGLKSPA
Outline: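 TRANS format measured activity of exogenous NR-GAL4 fusion (RARg) in transfected HepG2 liver cells after 24 h dosing. Induced reporter RNA was detected by RT-PCR/capillary electrophoresis fluorescence, analysed in the positive direction against DMSO.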

[11] = biological target: human RAR-related Orphan Receptor beta (RORb), RORB (gene 6096) (UniProt Q92753); experiment: ATG_RORb_TRANS: Attagene TRANS-FACTORIAL HepG2 Assay for human RAR-related Orphan Receptor beta (RORb) (AID 2283010; active = hit-call score of the fitted dose curve at least 0.9, where 1 is the maximum)
Sequence of human RAR-related Orphan Receptor beta (RORb), RORB (gene 6096) (Q92753 whole entry, looked up, the tested form may be a part): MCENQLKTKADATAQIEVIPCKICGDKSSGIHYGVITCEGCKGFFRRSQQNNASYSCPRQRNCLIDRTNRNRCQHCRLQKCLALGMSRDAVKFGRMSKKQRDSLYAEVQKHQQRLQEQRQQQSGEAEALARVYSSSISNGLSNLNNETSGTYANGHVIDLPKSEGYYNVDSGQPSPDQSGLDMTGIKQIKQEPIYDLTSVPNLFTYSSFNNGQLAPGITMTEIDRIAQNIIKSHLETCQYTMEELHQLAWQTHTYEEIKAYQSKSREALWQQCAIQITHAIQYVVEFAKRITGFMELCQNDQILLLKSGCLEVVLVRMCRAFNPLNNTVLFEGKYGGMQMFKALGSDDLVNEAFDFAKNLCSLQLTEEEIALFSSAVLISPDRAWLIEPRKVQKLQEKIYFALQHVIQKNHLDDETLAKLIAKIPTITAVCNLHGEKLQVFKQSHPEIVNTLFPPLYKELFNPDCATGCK
Outline: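 Transfect HepG2 with multiple GAL4-UAS reporter transcription units; dose chemicals for 24 h; isolate RNA, reverse-transcribe and PCR-amplify reporter sequences; label, digest and resolve fragments by capillary electrophoresis; fit increases relative to DMSO.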

[12] = biological target: human Peroxisome Proliferator-activated Receptor alpha (PPARa), PPARA (gene 5465) (UniProt Q07869); experiment: ATG_PPARa_TRANS: Attagene TRANS-FACTORIAL HepG2 Assay for human Peroxisome Proliferator-activated Receptor alpha (PPARa) (AID 2283001; active = hit-call score of the fitted dose curve at least 0.9, where 1 is the maximum)
Sequence of human Peroxisome Proliferator-activated Receptor alpha (PPARa), PPARA (gene 5465) (Q07869 whole entry, looked up): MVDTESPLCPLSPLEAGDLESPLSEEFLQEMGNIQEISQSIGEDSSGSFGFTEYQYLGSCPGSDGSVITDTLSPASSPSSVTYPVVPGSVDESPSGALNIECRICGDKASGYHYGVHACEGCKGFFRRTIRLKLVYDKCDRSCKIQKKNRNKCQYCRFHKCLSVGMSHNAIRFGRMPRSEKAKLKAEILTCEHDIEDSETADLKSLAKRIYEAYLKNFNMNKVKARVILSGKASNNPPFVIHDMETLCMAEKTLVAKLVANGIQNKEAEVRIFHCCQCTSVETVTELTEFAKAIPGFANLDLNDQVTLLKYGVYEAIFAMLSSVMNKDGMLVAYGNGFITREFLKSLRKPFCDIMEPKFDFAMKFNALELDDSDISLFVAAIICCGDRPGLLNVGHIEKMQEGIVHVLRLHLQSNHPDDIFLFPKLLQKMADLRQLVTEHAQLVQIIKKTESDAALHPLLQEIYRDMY
Outline: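 HepG2, transient MRTU transfection, 24 h treatment. RT-PCR → FAM labelling → capillary electrophoresis. Fit vs DMSO, positive direction.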

[13] = BSK_3C_TissueFactor: BioMAP Diversity Plus: 3C Assay for Tissue Factor Biomarker Activity (AID 2282997); conditions: BioMAP 3C HUVEC, tissue factor biomarker readout; actives raise or lower the signal
Outline: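 Readout: Tissue Factor ELISA. Cells: human primary umbilical vein endothelium. Time: 24 h after dosing. Analysis: bidirectional fit, DMSO baseline.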

[14] = BSK_3C_VCAM1: BioMAP Diversity Plus: 3C Assay for Vascular cell adhesion molecule 1 (VCAM1) Biomarker Activity (AID 2282999); conditions: BioMAP 3C HUVEC, VCAM1 ELISA, cytokine-stimulated; actives raise or lower the signal
Outline: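 HUVEC primary cells, 24 h compound exposure; VCAM-1 by ELISA; gain/loss of signal fitted bidirectionally vs DMSO baseline.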

[15] = BSK_4H_Eotaxin3: BioMAP Diversity Plus: 4H Assay for Eotaxin 3 Biomarker Activity (AID 2283000); conditions: primary human endothelial cells (HUVEC); actives raise or lower the signal
Outline: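 HUVEC, 24 h post-dose, ELISA for Eotaxin-3/CCL26. Gain or loss of signal fitted bidirectionally vs DMSO baseline.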

[16] = read-out: Intercellular Adhesion Molecule 1 (ICAM1), ICAM1 (gene 3383); experiment: BSK_3C_ICAM1: BioMAP Diversity Plus: 3C Assay for Intercellular Adhesion Molecule 1 (ICAM1) Biomarker Activity (AID 2283003); conditions: primary human endothelial cells (HUVEC); actives raise or lower the signal
Outline: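 Chemicals are dosed onto primary human umbilical vein endothelium (3C system). After 24 h, ICAM-1 is measured by ELISA, and responses are fitted bidirectionally relative to DMSO.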

[17] = biological target: human Retinoic Acid Receptor beta (RARb), RARB (gene 5915) (UniProt P10826); experiment: ATG_RARb_TRANS: Attagene TRANS-FACTORIAL HepG2 Assay for human Retinoic Acid Receptor beta (AID 2283004; active = hit-call score of the fitted dose curve at least 0.9, where 1 is the maximum)
Sequence of human Retinoic Acid Receptor beta (RARb), RARB (gene 5915) (P10826 whole entry, looked up, the tested form may be a part): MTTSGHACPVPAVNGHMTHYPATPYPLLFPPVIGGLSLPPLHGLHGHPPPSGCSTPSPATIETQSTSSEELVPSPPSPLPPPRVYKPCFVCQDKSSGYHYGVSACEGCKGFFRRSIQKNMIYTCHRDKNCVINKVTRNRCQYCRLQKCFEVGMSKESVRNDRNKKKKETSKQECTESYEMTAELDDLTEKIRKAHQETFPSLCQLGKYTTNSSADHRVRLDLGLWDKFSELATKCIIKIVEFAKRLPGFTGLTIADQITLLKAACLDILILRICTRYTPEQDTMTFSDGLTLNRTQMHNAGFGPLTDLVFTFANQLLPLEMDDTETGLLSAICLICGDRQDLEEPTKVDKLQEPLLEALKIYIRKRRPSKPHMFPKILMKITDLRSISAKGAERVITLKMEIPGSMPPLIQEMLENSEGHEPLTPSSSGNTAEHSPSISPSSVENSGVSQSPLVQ
Outline: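 HepG2 cells transiently transfected with multiplexed GAL4-UAS reporter units expressing chimeric NR–Gal4 fusions; 24 h compound exposure. Reporter mRNA quantified by RT-PCR, 6-FAM labelling, HpaI digestion and capillary electrophoresis; gain-of-signal fitted against DMSO baseline.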

[18] = BSK_3C_Proliferation: Cell Proliferation Assessment in the BioMAP Diversity Plus: 3C Assay (AID 2283006); conditions: primary human endothelial cells (HUVEC);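 also: potency may reflect either rise or fall in cell number versus DMSO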
Outline: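 Cells (human umbilical vein endothelial, sub-confluent) receive test chemical; after 48 h they are fixed in 10% trichloroacetic acid, stained with 0.1% SRB and read at 560 nm. Activity is referenced to DMSO, fitting increases and decreases.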

Measured: AC50

COc1ccc(N=Nc2cc(C)c(N=Nc3ccc(S(=O)(=O)O)cc3)cc2OC)cc1
inactive: [1] | [2] | [4] | [5] | [6] | [8]
active: [3] 25.7 µM | [7] 25.4 µM

Cc1ccc(N)c(S(=O)(=O)O)c1
inactive: [1] | [2] | [3] | [4] | [5] | [7] | [8]

CC(C)(C)C1=CC(=O)C(C(C)(C)C)=CC1=O
inactive: [6]
active: [1] 77.3 µM | [2] 50 µM | [3] 13.7 µM | [5] 30.5 µM | [7] 50 µM | [8] 5.78 µM

Brc1ccc(Br)c(Br)c1
inactive: [1] | [2] | [3] | [4] | [5] | [9] | [7] | [8] | [10] | [11]

CCOCCOCCOCC
inactive: [1] | [2] | [3] | [4] | [5] | [12] | [9] | [7]

N#Cc1ccc(CC(=O)c2cccc(C(F)(F)F)c2)cc1
inactive: [2] | [4] | [5] | [12] | [6] | [10]
active: [1] 158 µM | [3] 13.5 µM | [7] 31.4 µM | [8] 5.99 µM

CC1=CC[C@@]23C[C@@H]1C(C)(C)[C@@H]2CC[C@H]3C
inactive: [1] | [2] | [4] | [5] | [7] | [8]
active: [3] 100 µM

C#CC(C)N(C)C(=O)Nc1ccc(Cl)cc1 (stereo unspecified)
inactive: [1] | [2] | [4] | [5] | [7] | [8] | [10]
active: [3] 48.4 µM

CCCC[O][Al]([O]CCCC)[O]CCCC
inactive: [1] | [3] | [4] | [5]

COc1ccc(OC)c(N=Nc2c(O)ccc3ccccc23)c1
inactive: [1] | [2] | [4] | [5] | [13] | [12] | [16] | [17] | [7] | [11]
active: [3] 0.493 µM | [14] 20 µM | [15] 9.47 µM | [18] 12.6 µM | [8] 4.23 µM

CCCCCC(=O)CC
inactive: [1] | [3] | [4] | [5] | [12] | [7]

O=C1OC(=O)c2c(Br)c(Br)c(Br)c(Br)c21
active: [3] 100 µM
inactive: [2] | [4] | [12] | [6] | [7] | [8] | [10]

CC(=O)NCCO
inactive: [1] | [2] | [3] | [4] | [5] | [8] | [10] | [11]

[O-]n1ccccc1=S.[O-]n1ccccc1=S.[Zn+2]
inactive: [1] | [3] | [4] | [5] | [12] | [6] | [17] | [9] | [7]
active: [2] 0.999 µM

CCO/C=C1\N=C(c2ccccc2)OC1=O
inactive: [1] | [2] | [3] | [4] | [5] | [12] | [6] | [7] | [8]

Oc1ccc2cc(SSc3ccc4cc(O)ccc4c3)ccc2c1
active: [3] 8.28 µM | [4] 39.9 µM | [7] 5.56 µM
inactive: [1] | [2] | [6] | [8]

CCc1ccc(O)cc1
inactive: [1] | [2] | [3] | [5] | [12] | [6] | [17] | [7] | [11]
